The target in assay [1] is Mast/stem cell growth factor receptor Kit (Homo sapiens) (UniProt P10721). Conditions: at 1 µM.
In assay [2] the test system is Mast/stem cell growth factor receptor Kit (Homo sapiens), P10721 [D816V]. Conditions: at 0.1 µM.
For assay [3] the test system is unchanged. Conditions: at 1 µM.
For assay [4], the system named is Mast/stem cell growth factor receptor Kit (Homo sapiens), P10721 [T670I]. Conditions: at 0.1 µM.
Assay [5] has the same test system. Conditions: at 1 µM.
In assay [6] the test system is Mast/stem cell growth factor receptor Kit (Homo sapiens), P10721 [V560G]. Conditions: at 0.1 µM.
The test system is the same in assay [7]. Conditions: at 1 µM.
The target of assay [8] is Tyrosine-protein kinase Lck (Homo sapiens) (UniProt P06239). Conditions: at 0.1 µM.
Assay [9] shares this target. Conditions: at 1 µM.
Assay [10] has as its target Leukocyte tyrosine kinase receptor (Homo sapiens) (UniProt P29376). Conditions: at 0.1 µM.
Assay [11] shares this target. The following applies: at 1 µM.
Assay [12] addresses Tyrosine-protein kinase Lyn (Homo sapiens) (UniProt P07948). Conditions: at 0.1 µM.
For assay [13] the target is unchanged. Conditions: at 1 µM.
Assay [14] shares this target. Conditions: at 0.1 µM. The source holds these as a separate data set.
For assay [15] the target is unchanged. Conditions: at 1 µM. The source holds these as a separate data set.
Assay [16] has as its target T1, Tyrosine-protein kinase Mer (Homo sapiens) (UniProt Q12866).
T1 sequence (whole entry): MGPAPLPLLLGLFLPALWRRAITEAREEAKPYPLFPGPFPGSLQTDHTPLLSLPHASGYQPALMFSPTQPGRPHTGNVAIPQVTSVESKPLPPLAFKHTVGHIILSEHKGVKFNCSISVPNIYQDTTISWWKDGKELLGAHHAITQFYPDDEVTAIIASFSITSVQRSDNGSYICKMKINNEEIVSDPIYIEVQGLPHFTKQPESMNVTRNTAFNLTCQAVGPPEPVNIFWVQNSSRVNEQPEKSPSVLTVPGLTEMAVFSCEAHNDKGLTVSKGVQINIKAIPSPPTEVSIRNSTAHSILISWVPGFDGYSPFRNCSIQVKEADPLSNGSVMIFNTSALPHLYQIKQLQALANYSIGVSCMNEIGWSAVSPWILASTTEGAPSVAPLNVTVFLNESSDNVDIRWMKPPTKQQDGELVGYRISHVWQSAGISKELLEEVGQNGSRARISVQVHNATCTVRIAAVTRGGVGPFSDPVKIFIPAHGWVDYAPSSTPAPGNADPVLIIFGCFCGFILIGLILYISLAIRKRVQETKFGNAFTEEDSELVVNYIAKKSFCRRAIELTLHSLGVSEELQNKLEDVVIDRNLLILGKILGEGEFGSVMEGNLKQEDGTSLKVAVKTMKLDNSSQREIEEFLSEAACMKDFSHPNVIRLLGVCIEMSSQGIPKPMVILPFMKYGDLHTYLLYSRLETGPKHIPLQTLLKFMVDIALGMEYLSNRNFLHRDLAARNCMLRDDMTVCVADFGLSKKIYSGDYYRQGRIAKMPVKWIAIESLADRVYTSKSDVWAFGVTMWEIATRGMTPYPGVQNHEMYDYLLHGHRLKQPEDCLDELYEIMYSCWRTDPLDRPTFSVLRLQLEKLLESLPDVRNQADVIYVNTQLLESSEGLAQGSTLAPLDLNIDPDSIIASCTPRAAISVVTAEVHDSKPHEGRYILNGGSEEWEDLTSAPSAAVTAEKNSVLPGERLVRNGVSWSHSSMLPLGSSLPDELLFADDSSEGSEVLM
Conditions: at 0.1 µM.

For assay [17], the target named is T1, Tyrosine-protein kinase Mer (Homo sapiens). The following applies: at 1 µM.
For assay [18], the target named is Hepatocyte growth factor receptor (Homo sapiens) (UniProt P08581). The following applies: at 0.1 µM.
For assay [19] the target is unchanged. The following applies: at 1 µM.
The target of assay [20] is T2, Muscle, skeletal receptor tyrosine-protein kinase (Homo sapiens) (UniProt O15146).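 Further: values are mean inhibition of MuSK from the GSK PKIS kinase screening panel.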
T2 sequence (whole entry): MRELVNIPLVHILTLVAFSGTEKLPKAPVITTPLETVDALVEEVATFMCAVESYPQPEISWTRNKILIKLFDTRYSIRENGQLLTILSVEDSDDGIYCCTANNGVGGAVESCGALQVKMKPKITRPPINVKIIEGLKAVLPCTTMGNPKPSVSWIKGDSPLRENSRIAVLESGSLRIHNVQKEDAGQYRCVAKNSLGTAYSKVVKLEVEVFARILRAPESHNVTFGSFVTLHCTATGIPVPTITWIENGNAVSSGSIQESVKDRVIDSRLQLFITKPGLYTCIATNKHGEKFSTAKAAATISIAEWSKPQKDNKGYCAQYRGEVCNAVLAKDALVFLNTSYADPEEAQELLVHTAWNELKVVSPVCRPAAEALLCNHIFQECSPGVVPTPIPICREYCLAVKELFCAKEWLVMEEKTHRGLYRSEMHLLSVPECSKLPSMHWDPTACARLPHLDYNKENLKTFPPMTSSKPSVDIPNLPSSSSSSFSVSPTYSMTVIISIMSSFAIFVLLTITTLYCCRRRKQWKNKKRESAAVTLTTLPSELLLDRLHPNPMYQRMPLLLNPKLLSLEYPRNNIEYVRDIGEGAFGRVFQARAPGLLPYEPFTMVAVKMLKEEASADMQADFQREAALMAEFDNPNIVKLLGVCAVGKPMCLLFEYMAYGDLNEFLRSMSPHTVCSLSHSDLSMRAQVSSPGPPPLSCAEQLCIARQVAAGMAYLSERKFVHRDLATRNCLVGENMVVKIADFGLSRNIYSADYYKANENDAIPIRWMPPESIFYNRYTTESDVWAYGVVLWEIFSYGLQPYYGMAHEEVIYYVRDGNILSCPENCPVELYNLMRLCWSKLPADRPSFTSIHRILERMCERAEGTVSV
The following applies: at 0.1 µM.

Chain of Hepatocyte growth factor receptor (Homo sapiens) (P08581 whole entry): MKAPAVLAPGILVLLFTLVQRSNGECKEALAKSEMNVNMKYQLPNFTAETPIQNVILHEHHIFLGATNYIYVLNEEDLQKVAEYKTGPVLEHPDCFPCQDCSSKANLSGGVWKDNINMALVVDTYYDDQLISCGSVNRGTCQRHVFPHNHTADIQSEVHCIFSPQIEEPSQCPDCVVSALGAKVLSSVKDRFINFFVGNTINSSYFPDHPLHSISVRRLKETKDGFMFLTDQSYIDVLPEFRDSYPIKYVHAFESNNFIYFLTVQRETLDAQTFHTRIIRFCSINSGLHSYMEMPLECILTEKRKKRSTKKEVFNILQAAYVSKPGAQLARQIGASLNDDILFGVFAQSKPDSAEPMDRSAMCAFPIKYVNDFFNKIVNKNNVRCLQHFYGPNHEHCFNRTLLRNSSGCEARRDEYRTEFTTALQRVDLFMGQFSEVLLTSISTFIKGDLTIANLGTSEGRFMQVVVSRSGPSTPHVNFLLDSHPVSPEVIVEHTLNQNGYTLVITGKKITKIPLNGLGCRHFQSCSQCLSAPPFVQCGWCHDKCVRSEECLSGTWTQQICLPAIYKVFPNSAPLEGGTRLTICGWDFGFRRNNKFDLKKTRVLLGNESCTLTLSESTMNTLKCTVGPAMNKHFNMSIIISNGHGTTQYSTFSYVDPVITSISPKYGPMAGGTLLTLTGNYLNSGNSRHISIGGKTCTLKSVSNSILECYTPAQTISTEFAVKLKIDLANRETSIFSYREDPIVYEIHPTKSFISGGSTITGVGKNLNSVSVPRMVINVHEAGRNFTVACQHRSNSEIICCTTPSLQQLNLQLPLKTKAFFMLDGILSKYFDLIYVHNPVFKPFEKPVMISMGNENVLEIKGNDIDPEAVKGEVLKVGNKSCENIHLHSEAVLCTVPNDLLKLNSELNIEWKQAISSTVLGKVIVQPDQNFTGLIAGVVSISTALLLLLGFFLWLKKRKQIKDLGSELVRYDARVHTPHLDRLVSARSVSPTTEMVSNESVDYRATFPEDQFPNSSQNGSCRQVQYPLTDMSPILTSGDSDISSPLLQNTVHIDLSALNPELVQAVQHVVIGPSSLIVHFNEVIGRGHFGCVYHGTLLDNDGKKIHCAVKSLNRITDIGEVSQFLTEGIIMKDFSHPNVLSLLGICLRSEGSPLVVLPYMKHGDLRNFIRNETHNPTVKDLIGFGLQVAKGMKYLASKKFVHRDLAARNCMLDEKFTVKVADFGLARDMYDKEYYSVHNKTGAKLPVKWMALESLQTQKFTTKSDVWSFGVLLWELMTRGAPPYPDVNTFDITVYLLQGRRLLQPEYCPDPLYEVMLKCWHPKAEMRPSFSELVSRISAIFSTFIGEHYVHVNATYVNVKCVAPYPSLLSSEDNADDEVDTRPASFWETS
Chain of Tyrosine-protein kinase Lck (Homo sapiens) (P06239 2-509 limits assumed): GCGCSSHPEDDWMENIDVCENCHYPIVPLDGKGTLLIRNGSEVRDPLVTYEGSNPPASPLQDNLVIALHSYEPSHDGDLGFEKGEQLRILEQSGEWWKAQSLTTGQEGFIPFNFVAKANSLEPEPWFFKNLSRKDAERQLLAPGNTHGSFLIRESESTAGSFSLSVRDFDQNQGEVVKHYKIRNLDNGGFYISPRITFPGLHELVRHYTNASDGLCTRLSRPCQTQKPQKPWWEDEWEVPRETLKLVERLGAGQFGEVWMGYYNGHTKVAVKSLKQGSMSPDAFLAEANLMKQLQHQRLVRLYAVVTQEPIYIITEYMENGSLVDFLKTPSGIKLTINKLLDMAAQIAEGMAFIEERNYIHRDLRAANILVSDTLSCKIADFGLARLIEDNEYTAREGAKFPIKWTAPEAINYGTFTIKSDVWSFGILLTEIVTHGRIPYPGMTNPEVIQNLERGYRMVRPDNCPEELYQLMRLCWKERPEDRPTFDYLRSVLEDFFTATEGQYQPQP
Chain of Tyrosine-protein kinase Lyn (Homo sapiens) (P07948 2-512 limits assumed): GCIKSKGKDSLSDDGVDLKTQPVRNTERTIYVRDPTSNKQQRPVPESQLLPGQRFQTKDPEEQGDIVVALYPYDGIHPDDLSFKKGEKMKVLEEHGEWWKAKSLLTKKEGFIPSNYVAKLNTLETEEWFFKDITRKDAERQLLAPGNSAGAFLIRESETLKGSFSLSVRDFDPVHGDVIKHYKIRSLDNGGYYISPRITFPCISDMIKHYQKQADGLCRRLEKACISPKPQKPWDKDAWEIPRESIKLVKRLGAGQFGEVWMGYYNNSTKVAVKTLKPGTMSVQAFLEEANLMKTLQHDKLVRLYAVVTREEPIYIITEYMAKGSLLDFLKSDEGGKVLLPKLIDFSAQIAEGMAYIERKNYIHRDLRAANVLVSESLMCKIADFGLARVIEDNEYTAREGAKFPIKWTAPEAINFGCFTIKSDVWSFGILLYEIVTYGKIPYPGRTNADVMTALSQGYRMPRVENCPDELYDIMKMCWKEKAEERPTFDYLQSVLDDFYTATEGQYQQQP
Chain of Mast/stem cell growth factor receptor Kit (Homo sapiens), P10721 [T670I] (P10721 whole entry T670I): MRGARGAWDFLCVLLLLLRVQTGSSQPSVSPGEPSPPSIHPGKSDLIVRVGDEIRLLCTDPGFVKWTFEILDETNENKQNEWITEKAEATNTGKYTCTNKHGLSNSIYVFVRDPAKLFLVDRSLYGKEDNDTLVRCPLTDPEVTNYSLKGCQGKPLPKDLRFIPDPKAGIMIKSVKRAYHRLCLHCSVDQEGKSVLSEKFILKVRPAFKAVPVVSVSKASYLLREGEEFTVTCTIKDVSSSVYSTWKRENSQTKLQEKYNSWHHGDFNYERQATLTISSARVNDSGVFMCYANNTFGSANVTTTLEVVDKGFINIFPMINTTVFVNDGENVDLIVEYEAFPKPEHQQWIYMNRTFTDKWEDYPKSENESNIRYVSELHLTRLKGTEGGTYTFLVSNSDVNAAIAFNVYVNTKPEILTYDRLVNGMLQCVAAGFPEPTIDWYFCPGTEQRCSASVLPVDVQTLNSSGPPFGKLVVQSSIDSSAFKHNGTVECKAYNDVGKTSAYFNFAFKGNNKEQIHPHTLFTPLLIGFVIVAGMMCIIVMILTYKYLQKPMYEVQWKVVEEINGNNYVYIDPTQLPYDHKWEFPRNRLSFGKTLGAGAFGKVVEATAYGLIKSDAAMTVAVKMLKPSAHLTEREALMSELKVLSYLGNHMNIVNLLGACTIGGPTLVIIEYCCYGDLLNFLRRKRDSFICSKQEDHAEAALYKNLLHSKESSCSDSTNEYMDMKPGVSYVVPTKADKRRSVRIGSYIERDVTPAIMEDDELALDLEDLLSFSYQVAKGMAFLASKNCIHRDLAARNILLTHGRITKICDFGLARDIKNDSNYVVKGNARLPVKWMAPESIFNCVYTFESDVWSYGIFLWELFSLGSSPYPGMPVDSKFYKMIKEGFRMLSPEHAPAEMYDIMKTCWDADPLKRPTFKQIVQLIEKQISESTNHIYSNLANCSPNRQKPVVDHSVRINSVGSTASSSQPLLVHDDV
Chain of Leukocyte tyrosine kinase receptor (Homo sapiens) (P29376 whole entry): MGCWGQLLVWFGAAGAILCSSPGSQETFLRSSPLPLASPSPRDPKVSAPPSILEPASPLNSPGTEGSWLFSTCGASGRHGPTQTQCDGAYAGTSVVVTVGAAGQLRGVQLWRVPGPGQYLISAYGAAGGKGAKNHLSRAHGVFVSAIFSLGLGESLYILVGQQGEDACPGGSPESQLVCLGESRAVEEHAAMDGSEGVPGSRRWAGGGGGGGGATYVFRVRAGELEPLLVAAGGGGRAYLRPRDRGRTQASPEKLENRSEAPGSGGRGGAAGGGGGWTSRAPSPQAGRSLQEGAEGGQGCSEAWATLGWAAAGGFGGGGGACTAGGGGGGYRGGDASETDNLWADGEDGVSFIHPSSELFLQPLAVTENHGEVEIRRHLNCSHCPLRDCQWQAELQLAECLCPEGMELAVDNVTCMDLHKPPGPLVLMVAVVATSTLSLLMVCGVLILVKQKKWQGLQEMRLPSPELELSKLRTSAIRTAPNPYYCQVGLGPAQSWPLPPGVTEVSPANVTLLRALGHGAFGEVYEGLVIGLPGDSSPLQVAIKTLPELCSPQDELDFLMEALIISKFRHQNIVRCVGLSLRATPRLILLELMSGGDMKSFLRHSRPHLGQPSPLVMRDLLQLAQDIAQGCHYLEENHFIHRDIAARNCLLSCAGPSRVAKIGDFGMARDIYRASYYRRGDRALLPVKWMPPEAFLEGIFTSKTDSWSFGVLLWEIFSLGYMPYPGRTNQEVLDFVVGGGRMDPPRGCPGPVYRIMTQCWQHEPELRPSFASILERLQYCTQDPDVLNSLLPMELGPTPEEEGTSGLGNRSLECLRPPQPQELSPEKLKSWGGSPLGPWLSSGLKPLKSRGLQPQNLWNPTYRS
Chain of Mast/stem cell growth factor receptor Kit (Homo sapiens), P10721 [D816V] (P10721 whole entry D816V): as the sequence (P10721 whole entry T670I) above, with I670T, D816V counted along it
Chain of Mast/stem cell growth factor receptor Kit (Homo sapiens) (P10721 whole entry): as the sequence (P10721 whole entry T670I) above, with I670T counted along it
Chain of Mast/stem cell growth factor receptor Kit (Homo sapiens), P10721 [V560G] (P10721 whole entry V560G): as the sequence (P10721 whole entry T670I) above, with V560G, I670T counted along it

With `COc1ccc2cc(-c3c(-c4ccncc4)nc(-c4ccc([S+](C)[O-])cc4C)n3C)ccc2c1` (stereo not given), the inhibition – broadly, the drop in the measured response relative to a control, in per cent – in assay [1] was 4.45%; in assay [2], -3.23%; in [3], -3.08%; in assay [4], 0.48%; in assay [5], 0.67%; in assay [6] it was 4.53%. The inhibition is -0.3% in assay [7]; 0.43% in assay [8]; 8.73% in [9]; 0.03% in assay [10]; 2.92% in [11]; 2% in assay [12]. Moreover, the inhibition in assay [13] is 21.4%; in [14], 0.52%; in assay [15], 16.8%; in assay [16], 0.82%; in assay [17], 9.89%; in assay [18], -1.42%. Also, the inhibition in assay [19] is 3.32%; in assay [20] it was 0.94%.

Turning to `COc1cc2ncn(-c3cc(OCc4cccs4)c(C(N)=O)s3)c2cc1OC`, the inhibition in assay [1] was 11.7%; in [2], -0.06%; in assay [3], 3.94%; in assay [4] it was 1.45%; in assay [5], 7.04%; in assay [6] it was 1.25%. Further, the inhibition in assay [7] is 4.05%; in [8] it was -0.61%; in assay [9], 13.8%; in assay [10], 1.76%; in assay [11] it was 7.14%; in [12], 4.29%. Also, the inhibition in assay [13] was 22.6%; in [14], 2.41%; in assay [15], 19.3%; in [16], 3.4%; in assay [17], 10.7%; in assay [18] it was 8.19%. Also, the inhibition was found to be 13.4% in assay [19] and 4.86% in assay [20].

Consider `COc1cc(Nc2ncc3c(C)nc(-c4cccc(Oc5ccccc5)c4)n3n2)cc(OC)c1OC`, for which the inhibition in assay [1] is 18.8%; in assay [2], 2.25%; in assay [3], 0.81%; in [4], 0.81%; in [5], -0.67%; in assay [6], -2.03%. Also, the inhibition amounted to 1.13% in assay [7]; 1.24% in [8]; 5.01% in assay [9]; 3.21% in [10]; 3.54% in assay [11]; 3.39% in assay [12]. The inhibition turned out to be 4.7% in assay [13]; 1.89% in assay [14]; 3.75% in assay [15]; 1.36% in assay [16]; 1.57% in [17]; 1.11% in assay [18]. Moreover, the inhibition in assay [19] is -0.18%; in [20], 1.49%.

As for `NS(=O)(=O)c1ccc(N/N=C2\C(=O)Nc3ccc(-c4cnco4)cc32)cc1`, the inhibition in assay [1] is 42.2%; in [2], 0.65%; in [3], 5.47%; in assay [4], 1.64%; in assay [5] it was 10.7%; in assay [6] it was 0.82%. Further, the inhibition is 3.19% in [7]; -1.05% in assay [8]; 4.4% in assay [9]; 1.24% in assay [10]; 3.37% in [11]; 3.33% in assay [12]. Besides, the inhibition turned out to be 11.1% in [13]; 1.68% in [14]; 8.81% in assay [15]; 1.31% in [16]; 8.19% in assay [17]; 6.22% in assay [18]. For the same compound, the inhibition in [19] worked out at 2.64%; in assay [20], 4.18%.

With `FC(F)(F)c1cccc(Nc2nccc(-c3cnn4nc(-c5ccccc5)ccc34)n2)c1`, the inhibition is 37.3% in assay [1]; 1.06% in assay [2]; 0.54% in assay [3]; 1.8% in [4]; 5.77% in assay [5]; -2.09% in assay [6]. Also, the inhibition worked out at 1.67% in [7]; 1.68% in assay [8]; 2.24% in assay [9]; 0.59% in [10]; 0.52% in assay [11]; 0.75% in assay [12]. Besides, the inhibition was 3.22% in assay [13]; 0.52% in assay [14]; 2.95% in assay [15]; -0.58% in assay [16]; 0.62% in assay [17]; -0.38% in assay [18]. Also, the inhibition stood at 0.28% in assay [19] and 1.03% in [20].

On to `Fc1ccc(-c2c(-c3ccncc3)nc3n2CCS3)cc1`, for which the inhibition was 9.55% in [1]; 0.48% in assay [2]; 4.72% in assay [3]; 2.05% in assay [4]; 3.53% in [5]; -2.29% in assay [6]. The inhibition in [7] was -3.6%; in [8] it was -3.58%; in assay [9], -1.31%; in assay [10], 3.49%; in assay [11] it was 1.53%; in assay [12], 2.47%. Further, the inhibition in assay [13] turned out to be 6.12%; in assay [14] it was 1.33%; in assay [15], 3.93%; in [16], 1.44%; in [17], 1.51%; in assay [18] it was 3.45%. The inhibition in assay [19] was 0.39%; in assay [20] it was 4.78%.

For the origin of these results see ChEMBL document CHEMBL1961873, “Compounds: GSK PKIS; Assays: Nanosyn kinase panel” (2012).
